According to PMC4336329 (PLoS ONE, 2015):
About 2,200 (0.71%) of roughly 310,000 compounds showed an effect of 50% or more. Effects have a minus sign here. The list comes from a sample in which strong results are over-represented; it also holds similar structures and randomly drawn compounds.

The compounds below were run against human ether-à-go-go-related gene (hERG) potassium channel (human, UniProt Q12809) (assay: primary screen, population patch clamp on CHO cells stably expressing hERG; higher = less effect of the substance).
human ether-à-go-go-related gene (hERG) potassium channel, sequence (Q12809 whole entry, looked up): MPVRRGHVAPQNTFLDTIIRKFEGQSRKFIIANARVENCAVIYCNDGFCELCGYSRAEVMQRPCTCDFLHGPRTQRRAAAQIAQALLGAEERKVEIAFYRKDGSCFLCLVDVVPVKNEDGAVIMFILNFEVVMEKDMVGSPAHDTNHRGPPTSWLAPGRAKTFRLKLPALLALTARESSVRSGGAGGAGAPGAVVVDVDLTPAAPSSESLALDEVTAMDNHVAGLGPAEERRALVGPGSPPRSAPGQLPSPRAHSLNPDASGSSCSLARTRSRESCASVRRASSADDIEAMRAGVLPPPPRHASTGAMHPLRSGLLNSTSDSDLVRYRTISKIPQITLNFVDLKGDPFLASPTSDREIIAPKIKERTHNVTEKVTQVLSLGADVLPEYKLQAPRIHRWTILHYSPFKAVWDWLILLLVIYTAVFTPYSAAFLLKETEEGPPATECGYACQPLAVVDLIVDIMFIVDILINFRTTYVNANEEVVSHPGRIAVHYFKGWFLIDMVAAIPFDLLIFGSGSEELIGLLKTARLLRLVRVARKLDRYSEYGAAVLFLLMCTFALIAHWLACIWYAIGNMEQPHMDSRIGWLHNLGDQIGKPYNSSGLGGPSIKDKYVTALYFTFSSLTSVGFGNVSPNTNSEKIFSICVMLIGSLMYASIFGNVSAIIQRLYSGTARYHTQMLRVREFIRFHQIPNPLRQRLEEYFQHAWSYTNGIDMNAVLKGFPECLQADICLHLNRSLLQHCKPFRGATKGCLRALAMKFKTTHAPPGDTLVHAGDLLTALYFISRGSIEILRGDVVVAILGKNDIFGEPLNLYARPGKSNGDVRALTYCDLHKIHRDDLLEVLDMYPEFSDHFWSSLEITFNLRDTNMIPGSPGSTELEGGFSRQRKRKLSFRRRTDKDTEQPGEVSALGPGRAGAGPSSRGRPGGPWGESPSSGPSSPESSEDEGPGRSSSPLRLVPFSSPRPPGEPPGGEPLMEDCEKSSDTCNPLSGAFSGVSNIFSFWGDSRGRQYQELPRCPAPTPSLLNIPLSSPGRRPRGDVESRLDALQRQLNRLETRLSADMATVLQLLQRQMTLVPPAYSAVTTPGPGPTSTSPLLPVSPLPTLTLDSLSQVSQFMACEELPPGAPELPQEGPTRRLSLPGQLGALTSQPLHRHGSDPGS
`O=C(OCn1nnc2ccccc2c1=O)c1cccc(S(=O)(=O)N2CCOCC2)c1` was tested, and the “hERG current change (%, negative = inhibition) at 1uM” value was 12.9%.
In the case of `O=C(c1cc2nc(-c3ccco3)cc(C(F)(F)F)n2n1)N1CCCc2ccccc21`, the “hERG current change (%, negative = inhibition) at 1uM” value is reported as 16.9%.
For `OCCCn1c(C2CCCN2c2nc(-c3ccc(F)cc3)cs2)nc2cc(C(F)(F)F)ccc21` (centres unmarked), the “hERG current change (%, negative = inhibition) at 1uM” value was 2.52%.
With `CCOc1ccc2nc(SCC(=O)N(CC(C)C)c3c(N)n(Cc4ccccc4)c(=O)[nH]c3=O)[nH]c2c1` the “hERG current change (%, negative = inhibition) at 1uM” value was 9.81%.
In the case of `O=C(O)C(=O)O.O=[N+]([O-])c1ccc(S(=O)(=O)N2CCN(Cc3c[nH]c4ccccc34)CC2)cc1`, the “hERG current change (%, negative = inhibition) at 1uM” value is reported as -10.1%.
For `CCOC(=O)C1CCCN(C(=O)c2cc(-c3ccc(C)cc3)on2)C1` (centres unmarked), the “hERG current change (%, negative = inhibition) at 1uM” value was -59.7%.
In the case of `CN1/C(=C\C=Nc2ccccc2)C(C)(C)c2ccccc21`, the “hERG current change (%, negative = inhibition) at 1uM” value is reported as -65%.
For `CCCCn1c(N)c(N(CC)C(=O)c2ccc(C#N)cc2)c(=O)[nH]c1=O`, the “hERG current change (%, negative = inhibition) at 1uM” value was 14.4%.
In the case of `C=CCOc1ccccc1CN1CCC(CO)(CCOc2ccccc2)CC1`, the “hERG current change (%, negative = inhibition) at 1uM” value is reported as -61.4%.
In the case of `Cc1cccc(NC(=O)CNC(=O)COc2cc(F)ccc2[N+](=O)[O-])c1C`, the “hERG current change (%, negative = inhibition) at 1uM” value is reported as 15.4%.
With `Cc1ccc(C)c(-n2c(-c3cccnc3)n[nH]c2=S)c1` the “hERG current change (%, negative = inhibition) at 1uM” value was 18.2%.
`COCCn1nnnc1C(c1ccc(OC)c(OC)c1)N1CCN(c2nc3ccccc3s2)CC1` (centres unmarked) was tested, and the “hERG current change (%, negative = inhibition) at 1uM” value was 2.83%.
In the case of `CC(=O)c1ccccc1NC(=O)COC(=O)c1ccc2c(c1)nc(C)n2-c1ccccc1`, the “hERG current change (%, negative = inhibition) at 1uM” value is reported as 20.6%.
In the case of `CCN(CC)C(=O)Cn1cc(S(=O)(=O)CC(=O)N2CCOCC2)c2ccccc21`, the “hERG current change (%, negative = inhibition) at 1uM” value is reported as 7.45%.
For `COCCNc1nc(CSc2ccccc2)nc2sc(C)c(C)c12`, the “hERG current change (%, negative = inhibition) at 1uM” value was 11.8%.
`CCOc1ccc(NC(=S)N(CCc2c(C)[nH]c3ccccc23)Cc2cccnc2)cc1` was tested, and the “hERG current change (%, negative = inhibition) at 1uM” value was -4.48%.
`CCOc1cccc(C(=O)Nc2ccc3[nH]ncc3c2)c1` was tested, and the “hERG current change (%, negative = inhibition) at 1uM” value was 21.7%.
`CCOC(=O)C1(CCOc2ccccc2)CCN(Cc2cc(OC)c(O)cc2Cl)CC1` was tested, and the “hERG current change (%, negative = inhibition) at 1uM” value was 7.21%.
For `CC1CCN(CCc2nc3cc(NC(=O)COc4ccc(Cl)cc4)ccc3n2C)CC1`, the “hERG current change (%, negative = inhibition) at 1uM” value was -60.7%.
`COc1ccc(Cn2cc3c(-c4ccc(F)cc4)nnc-3c3cc(OC)c(OC)cc32)cc1` was tested, and the “hERG current change (%, negative = inhibition) at 1uM” value was -75.6%.
With `COc1ccc(N2CCN(C(=O)Cn3cnc4c(cnn4-c4ccccc4)c3=O)CC2)cc1` the “hERG current change (%, negative = inhibition) at 1uM” value was 5.22%.
In the case of `CCN(C(=O)CSc1nc(-c2cccs2)nc2ccccc12)C1CCS(=O)(=O)C1` (centres unmarked), the “hERG current change (%, negative = inhibition) at 1uM” value is reported as -78.4%.
For `Br.CC1(C(=O)CSc2n[nH]c(-c3ccccc3Cl)n2)CCC(=O)O1` (centres unmarked), the “hERG current change (%, negative = inhibition) at 1uM” value was 8.24%.
For `Cc1cc(=O)nc2c3ccccc3n(CC(=O)NCCCN3CCCC3=O)n12`, the “hERG current change (%, negative = inhibition) at 1uM” value was 10.4%.
With `Clc1ccc2c(c1)C(c1ccccc1Cl)=NCc1nnc(Br)n1-2.c1ccccc1` the “hERG current change (%, negative = inhibition) at 1uM” value was 2.57%.
For `CNC(=S)N1CCN(c2cccc(OC)c2)CC1`, the “hERG current change (%, negative = inhibition) at 1uM” value was 7.07%.
`CCCc1ccc2c(N)c(C#N)sc2n1` was tested, and the “hERG current change (%, negative = inhibition) at 1uM” value was 1.34%.
For `COc1ccc([N+](=O)[O-])c(OC)c1C(=O)NC(=O)Nc1c(F)c(F)c(F)c(F)c1F`, the “hERG current change (%, negative = inhibition) at 1uM” value was 4.71%.
For `COc1ccc2[nH]c(C(=O)NCCc3ccccc3)cc2c1`, the “hERG current change (%, negative = inhibition) at 1uM” value was 17.2%.
`COc1ccc(CCNCC(O)COc2c(C)cccc2C)cc1OC.O=C(O)C(=O)O` (centres unmarked) was tested, and the “hERG current change (%, negative = inhibition) at 1uM” value was 7.9%.
In the case of `COc1ccc(CN2CCC(N(CCc3ccccc3)Cc3ccccc3)CC2)c(OC)c1.O=C(O)C(=O)O`, the “hERG current change (%, negative = inhibition) at 1uM” value is reported as -79.8%.
In the case of `CN(C)c1ccc(/C=C(\NC(=O)c2ccccc2)C(=O)NCc2cccnc2)cc1`, the “hERG current change (%, negative = inhibition) at 1uM” value is reported as -0.749%.
In the case of `CC1(C(=O)NC(=S)N(Cc2ccccc2)c2ccccn2)CC1(Cl)Cl` (centres unmarked), the “hERG current change (%, negative = inhibition) at 1uM” value is reported as 12.4%.
With `COC(=O)C1=C(N)Oc2cc(N(C)C)ccc2C1c1ccccc1OC` (centres unmarked) the “hERG current change (%, negative = inhibition) at 1uM” value was -84.1%.
In the case of `O=C(COC(=O)Cc1ccc(Br)cc1)NC1CCCCCC1`, the “hERG current change (%, negative = inhibition) at 1uM” value is reported as 11.4%.
`N=c1n(CCOc2ccccc2)c2ccccc2n1CCN1CCOCC1` was tested, and the “hERG current change (%, negative = inhibition) at 1uM” value was -10%.
`FC(F)(F)c1ccc(-c2n[nH]c(=S)o2)nc1` was tested, and the “hERG current change (%, negative = inhibition) at 1uM” value was 9.8%.
With `Cc1ccc(C(=O)/C=C\NCc2ccccc2)cc1` the “hERG current change (%, negative = inhibition) at 1uM” value was 7.27%.
For `O=C(Nc1ccccc1)c1nccn1Cc1ccc(F)cc1`, the “hERG current change (%, negative = inhibition) at 1uM” value was 11.3%.
For `Cc1nc2ncnn2c(C)c1CCC(=O)N1CCc2ccccc2C1`, the “hERG current change (%, negative = inhibition) at 1uM” value was -19.5%.
`NC(=O)c1ccccc1NC(=S)NC(=O)CCc1ccccc1` was tested, and the “hERG current change (%, negative = inhibition) at 1uM” value was 6.72%.
`CCOc1ccc(N2CC(C(=O)Nc3ccc(S(=O)(=O)N4CCCC4)cc3)CC2=O)cc1` (centres unmarked) was tested, and the “hERG current change (%, negative = inhibition) at 1uM” value was 6.22%.
For `Cc1c(CCC(=O)NC2CC2)c(=O)oc2c(C)c(O)ccc12`, the “hERG current change (%, negative = inhibition) at 1uM” value was 22.9%.
With `CCn1c(=N)c(C(=O)NCCCOC)cc2c(=O)n3cccc(C)c3nc21` the “hERG current change (%, negative = inhibition) at 1uM” value was -47%.
